Assay outcomes from PubChem BioAssay.
M1 PAM = human CHRM1 positive allosteric modulation; P11229; CHO-K1 hM1, Fluo-8 calcium fluorescence, ACh EC20; 0% = ACh EC20, 100% = maximal ACh; activation, % at 3 µM; hit rate 0.088% among 360,000; in the data active = activation above about 19%, passing the limit was not always enough
Target sequence (P11229 whole entry, looked up): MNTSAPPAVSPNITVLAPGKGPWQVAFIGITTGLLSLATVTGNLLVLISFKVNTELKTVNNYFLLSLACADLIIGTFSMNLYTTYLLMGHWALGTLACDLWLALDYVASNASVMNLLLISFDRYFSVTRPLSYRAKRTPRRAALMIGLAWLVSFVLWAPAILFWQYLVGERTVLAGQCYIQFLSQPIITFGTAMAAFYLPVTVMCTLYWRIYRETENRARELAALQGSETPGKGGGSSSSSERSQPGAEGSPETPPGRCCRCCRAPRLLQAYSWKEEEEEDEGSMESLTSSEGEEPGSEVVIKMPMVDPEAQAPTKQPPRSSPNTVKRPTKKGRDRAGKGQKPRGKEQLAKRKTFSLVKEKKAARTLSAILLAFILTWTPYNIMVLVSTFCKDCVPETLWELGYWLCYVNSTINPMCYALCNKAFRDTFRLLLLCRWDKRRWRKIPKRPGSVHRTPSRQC
M1 PAM parental = nonselective activator or artifact in parental CHO-K1 calcium assay | hit rate 0.02% among 360,000 | AID 602247 | ATP EC20, Fluo-8 calcium fluorescence; 0% at ATP EC20, 100% at ATP max | activation, % at 3 µM;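 active = activation above the run cutoff, the mean activation of all test compounds plus 3 SD, cut at about 40% in these data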;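 also: peak over basal fluorescence ratio in a 140 s read after ATP addition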
CHRM1 antagonist = blocks human M1 muscarinic receptor; inhibition, % at 3 µM; CHO-K1 hM1, Fluo-8 calcium fluorescence, ACh EC80 antagonist; hit rate 1.3% among 360,000; P11229;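 active = percent inhibition above its own plate's cutoff, namely the mean of that plate's compound wells plus 3 SD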;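 also: peak over basal fluorescence ratio during 140 s after agonist addition; 0% = ACh EC80 plus DMSO and 100% = DMSO alone without agonist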
CHO-K1 Ca antag = M1 antagonist counterscreen hit in parental CHO-K1 cells. ATP-induced calcium, Fluo-8 fluorescence. inhibition, % at 3 µM. hit rate 0.6% among 360,000. AID 602250;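 active = inhibition above a per-plate cutoff, the plate's mean sample inhibition plus 3 SD, cut at about 24% in these data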;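 also: 0% = DMSO plus EC80 ATP and 100% = DMSO alone without ATP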
M1 ag parental = counter-screen for M1 agonists: effect in parental CHO-K1 cells; hit rate 0.48% among 360,000; Fluo-8 calcium fluorescence; scaled to maximal ATP response, vehicle zero; activation, % at 3 µM; in the data active = activation above about 15%;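 also: untransfected CHO-K1 host cells lacking M1 receptor as counterscreen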
M1 ag = human M1 muscarinic receptor agonism; hit rate 0.33% among 360,000; P11229; CHO-K1 hM1, Fluo-8 calcium fluorescence, agonist mode; 0% DMSO, 100% acetylcholine EC100; activation, % at 3 µM;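 active = activation above the run's mean compound activation plus 3 SD, cut at about 16% in these data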;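 also: peak over basal fluorescence ratio within a 140 s kinetic read after compound addition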
An asterisk follows results filed as active; nt = not tested or not shown. In the library only some 2.3% were active in any assay of this set; here they are far more common.

SMILES	M1 PAM	M1 PAM parental	CHRM1 antagonist	CHO-K1 Ca antag	M1 ag parental	M1 ag
CCCCCCCCCCOC(=O)Cn1c(COc2ccccc2C)[n+](C)c2ccccc21	-30	4	86*	-1	0	-10
CCOC(=O)c1cnc(SCC(=O)Nc2nc(C)c(C)s2)nc1N	3	-2	0	2	1	-3
CCOC(=O)c1ccc(N2CC(O)=C(c3nc4ccccc4c(=O)[nH]3)C2=N)cc1	-2	-7	3	24*	1	-3
CCCC[n+]1ccn(C2=C([O-])c3ccccc3C(=O)/C2=N\S(=O)(=O)c2ccccc2)c1	-1	14	-4	-4	0	-2
CC1(C)Cc2c(sc3nc(-c4cccs4)n(N)c(=O)c23)CO1	-22	-13	25	-4	16*	2
Cc1ccc(Cn2nnc3c(=O)n(CC(=O)NCc4ccc5c(c4)OCO5)cnc32)cc1	6	26	-15	-8	1	-5
COc1ccc(NC(=O)COc2ccccc2C(N)=O)cc1S(=O)(=O)N1CCCCC1	14	12	-17	-5	1	-1
CCOC(=O)C1(NC(=O)C2(N3C(=O)c4ccccc4C3=O)CCCC2)CCCC1	6	7	-13	-10	0	-1
CCOC(=O)N1CCN(S(=O)(=O)N2CCCC(C(=O)NCCc3ccc(C)cc3)C2)CC1 (centres undefined)	10	24	-15	-16	0	0
CCCC(=O)N1CCCC(c2cc(C(=O)Nc3ccccc3)no2)C1 (centres undefined)	2	-15	-9	24*	0	-8
Cc1cc(Nc2ccc(Br)cc2F)n2nc(C)nc2n1	8	41*	-21	1	0	-7
CCCCn1c(=O)nc2n(-c3ccc(Cl)cc3)c3ccccc3cc-2c1=O	-1	-16	-4	27*	-1	-5
COc1ccc(-n2nc(C(=O)NCC(=O)N3CCN(c4ccccn4)CC3)c3ccccc3c2=O)cc1OC	-13	-12	37*	8	5	-5
CCOC(=O)/C(=C/C=C1\Sc2ccccc2N1CC)C(C)=O	-16	-17	21	28*	18*	19*
CC1(C)Cc2c(C#N)c(N3CCCC3)nc(-c3ccco3)c2CO1	1	10	3	-9	0	-2
CCC(C(=O)NC1CCCCCC1)c1ccccc1 (centres undefined)	-4	-25	1	11	0	-8
CCN(C(=O)COC(=O)c1cc([N+](=O)[O-])ccc1N1CCOCC1)C1CCCCC1	10	4	-19	2	0	-2
Cc1cc(OCC(=O)Nc2ccc3oc(-c4ccncc4)nc3c2)ccc1Cl	8	13	-6	-5	0	-1
Cc1ccc(C(OCC(C)(C)C[N+](C)(C)C)c2ccccc2)cc1 (centres undefined)	-34	-15	99*	19	-1	-13
CCc1ccc(NC(=O)CSc2nc3cc(C(=O)OC)ccc3c(=O)n2Cc2ccco2)cc1	5	-1	-4	10	0	-3
CCOc1ccccc1CN1CCNC(=O)C1CC(=O)N(C)C1CCOCC1 (centres undefined)	4	16	-3	-14	1	-2
O=C1c2ccccc2[C@@H]2C[C@@H](O)[C@H](Nc3cccc4ccccc34)CCN12	-14	-9	25*	6	0	-3
CN1CCN(C(=O)CN(c2cccc(Cl)c2)S(=O)(=O)c2ccccc2)CC1	-9	14	28*	-7	0	-5
O=C(Nc1ccc(O)cc1)/C(=C\C=C\c1ccccc1)NC(=O)c1ccccc1	-11	8	22	-4	3	-1
O=C(NCC(c1ccco1)N1CCCC1)c1ccc(S(=O)(=O)Nc2ccccc2Cl)cc1 (centres undefined)	-9	3	5	12	1	-7
SMILES	M1 PAM	M1 PAM parental	CHRM1 antagonist	CHO-K1 Ca antag	M1 ag parental	M1 ag
CCn1cc(C(=O)OCC(=O)NCc2ccc3c(c2)OCO3)c(=O)c2ccc(C)nc21	-1	6	1	3	0	-6
COc1ccc(CCC(=O)OCC(=O)Nc2sccc2C(N)=O)cc1	-19	-21	39*	34*	16*	2
O=C1CCC(=O)c2ccc3c4c(ccc1c24)CC3	2	3	-9	-5	0	-6
CCc1cc(=O)oc2cc3occ(-c4ccc(OC)c(F)c4)c3cc12	-2	23	-8	-7	0	-12
O=C(O)CCC(=O)N1c2ccccc2NC2=C(C(=O)CC(c3ccc(F)cc3)C2)C1c1ccc([N+](=O)[O-])o1 (centres undefined)	-9	-18	8	25*	0	-6
COC(=O)c1sccc1NC(=O)c1cc(-c2cc(C)ccc2C)nc2ccccc12	-1	-12	2	3	0	-4
CCOC(=O)C1CCCN(Cc2cc(OC)c(O)c(OC)c2)C1 (centres undefined)	-15	2	6	-1	0	42*
CCCCCCCCc1nc(=S)[nH][nH]1	11	-6	-12	25*	0	-4
Cc1ccc(NC(=O)c2cc(-c3cc(C)c(C)cc3O)n[nH]2)cc1C	28*	-1	-24	10	-1	6
COc1cc2c(cc1OC)CN(c1nc(CN3CCCCC3)nc3sc4c(c13)CCCC4)CC2	-4	25	8	-3	20*	-11
Cc1ccccc1C(=O)NNC(=O)c1ccc(Br)cc1	7	-11	6	22	0	0
CCOC(=O)N1CCC(NC(=O)C2CCCN(Cc3nc(-c4cccc(Cl)c4)oc3C)C2)CC1 (centres undefined)	-21	0	37*	30*	10	-4
Clc1ccc(C(c2ccccc2)N2CCN(c3ccccn3)CC2)cc1 (centres undefined)	-6	-1	9	4	5	-4
CCCN(CC(=O)Nc1ccccc1OC)C(=O)c1nc2nc(C)ccn2n1	3	17	-2	-17	0	-3
CCCCCCCCCCOC(=O)Cn1c(COc2ccccc2)[n+](C)c2ccccc21	-30	2	70*	5	1	-6
CCCc1cc(=O)oc2c(CN3CCCC3)c(O)c(Cl)cc12	1	-9	-2	29*	0	-2
CCOC(=O)C1=C(COC(=O)COc2ccc(C(=O)CC)cc2)NC(=O)NC1C (centres undefined)	-9	-11	13	12	17*	4
